Results: PubChem BioAssay (EPA / NIEHS)
Results filed as inconclusive are left out. Activity calls are given as the source filed them. The calls were made as follows, unless noted: active = hit-call score of the fitted dose curve at least 0.9, where 1 is the maximum; inactive = score below 0.9.

Tests used:
[1] = target: Paired box protein Pax-6 (Homo sapiens) (UniProt P26367); experiment: ATG_Pax6_CIS: Attagene CIS-FACTORIAL HepG2 Assay for human Paired Box 6 (PAX6) (AID 2282956); settings: HepG2 CIS-FACTORIAL PAX6 reporter transcription, RNA readout; actives raise or lower the signal
Chain of Paired box protein Pax-6 (Homo sapiens) (P26367 whole entry, looked up): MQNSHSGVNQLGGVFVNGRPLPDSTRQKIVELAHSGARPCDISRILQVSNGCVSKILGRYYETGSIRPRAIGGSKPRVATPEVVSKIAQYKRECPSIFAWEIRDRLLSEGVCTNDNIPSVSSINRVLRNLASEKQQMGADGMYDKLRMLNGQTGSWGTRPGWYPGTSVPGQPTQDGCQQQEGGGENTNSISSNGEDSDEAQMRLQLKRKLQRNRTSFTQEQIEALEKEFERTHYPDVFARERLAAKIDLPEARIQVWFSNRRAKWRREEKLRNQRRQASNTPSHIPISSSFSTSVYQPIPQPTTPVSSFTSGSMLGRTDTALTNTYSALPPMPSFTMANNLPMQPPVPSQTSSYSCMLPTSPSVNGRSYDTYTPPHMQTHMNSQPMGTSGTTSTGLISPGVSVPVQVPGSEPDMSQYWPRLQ
In short: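 HepG2 cells transiently transfected with cis-promoter-driven multiplexed reporter units sensing endogenous transcription factor activity; 24 h chemical exposure. Reporter mRNA quantified by RT-PCR, 6-FAM labelling, HpaI digestion and capillary electrophoresis; bidirectional fit versus DMSO baseline.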

[2] = ATG_PXRE_CIS: Attagene CIS-FACTORIAL HepG2 Assay for human Pregnane X Receptor Element (PXRE) (AID 2282957); settings: HepG2 Attagene CIS-FACTORIAL PXRE reporter, mRNA; actives raise or lower the signal
In short: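 HepG2 cells transiently transfected with cis-regulated multiple reporter transcription units; endogenous factor activity measured as reporter mRNA 24 h after dosing. RT-PCR, fluorescent primer extension, HpaI digestion, capillary electrophoresis; bidirectional fit versus DMSO baseline.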

[3] = ATG_PPRE_CIS: Attagene CIS-FACTORIAL HepG2 Assay for human Peroxisome Proliferator-activated Response Element (PPRE) (AID 2282958); settings: HepG2 PPRE cis-element reporter, Attagene transcription factor profiling; actives raise or lower the signal
In short: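 Multiplexed reporter transcription units under cis-regulatory promoters were transfected into HepG2 cells to capture endogenous factor activity. A 24 h incubation preceded RNA isolation and fluorescent RT-PCR fragment analysis.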

[4] = ATG_RORE_CIS: Attagene CIS-FACTORIAL HepG2 Assay for human RAR-related Orphan Receptor Element (RORE) (AID 2282959); settings: HepG2 Attagene cis-factorial RORE reporter, mRNA; actives raise or lower the signal
In short: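 Fluorescence intensity of reporter-specific cDNA fragments, separated by capillary electrophoresis, gives the signal. Source: HepG2 liver cells transiently transfected with cis-element reporters and exposed 24 h; DMSO-normalized bidirectional fit.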

[5] = ATG_Sox_CIS: Attagene CIS-FACTORIAL HepG2 Assay for human SRY-box transcription factor (SOX) (AID 2282960); settings: HepG2 Attagene cis-factorial SOX reporter, mRNA; actives raise or lower the signal
In short: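 After 24 h of chemical treatment, transfected HepG2 reporter cells are lysed for total RNA. Transcript levels come from RT-PCR with labelled primer extension and capillary electrophoresis, analysed bidirectionally versus DMSO.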

[6] = target: Transcription factor Sp1 (Homo sapiens) (UniProt P08047); experiment: ATG_Sp1_CIS: Attagene CIS-FACTORIAL HepG2 Assay for human Specificity Protein 1 (Sp1) (AID 2282961); settings: HepG2 Sp1 cis-reporter transcription, actives raise or lower the signal
Chain of Transcription factor Sp1 (Homo sapiens) (P08047 whole entry, looked up): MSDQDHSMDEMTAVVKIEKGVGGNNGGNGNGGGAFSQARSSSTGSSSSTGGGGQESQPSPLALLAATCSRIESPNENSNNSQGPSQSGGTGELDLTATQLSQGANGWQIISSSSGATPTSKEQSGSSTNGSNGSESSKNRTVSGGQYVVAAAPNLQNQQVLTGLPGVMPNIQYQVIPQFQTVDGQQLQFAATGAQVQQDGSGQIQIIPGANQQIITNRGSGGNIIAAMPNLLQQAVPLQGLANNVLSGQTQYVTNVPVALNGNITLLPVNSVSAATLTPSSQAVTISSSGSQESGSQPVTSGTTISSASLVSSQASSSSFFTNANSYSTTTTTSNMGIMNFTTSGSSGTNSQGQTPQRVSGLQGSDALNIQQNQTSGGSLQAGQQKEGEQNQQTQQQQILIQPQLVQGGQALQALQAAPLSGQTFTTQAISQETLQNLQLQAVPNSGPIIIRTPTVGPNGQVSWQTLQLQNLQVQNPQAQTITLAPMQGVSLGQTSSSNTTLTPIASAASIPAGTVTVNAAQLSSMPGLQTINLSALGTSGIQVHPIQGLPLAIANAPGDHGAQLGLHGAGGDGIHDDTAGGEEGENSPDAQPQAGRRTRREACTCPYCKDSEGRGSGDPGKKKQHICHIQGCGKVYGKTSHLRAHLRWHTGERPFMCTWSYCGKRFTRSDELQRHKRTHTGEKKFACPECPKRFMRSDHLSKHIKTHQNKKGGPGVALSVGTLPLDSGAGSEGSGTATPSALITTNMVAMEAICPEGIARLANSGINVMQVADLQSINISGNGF
In short: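 Sp1-driven reporter mRNA, read as capillary electrophoresis fluorescence after RT-PCR, in transiently transfected HepG2 cells dosed for 24 h; signal change in either direction relative to DMSO.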

[7] = ATG_SREBP_CIS: Attagene CIS-FACTORIAL HepG2 Assay for human Sterol Regulatory Element Binding (SREBP) (AID 2282962); settings: HepG2 Attagene cis-factorial SREBP reporter, mRNA; actives raise or lower the signal
In short: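 HepG2 cells transiently transfected with multiplexed cis-promoter reporter units sensing endogenous transcription factors; reporter mRNA measured 24 h after dosing by RT-PCR, 6-FAM labeling, HpaI digestion and capillary electrophoresis. Bidirectional fit versus DMSO.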

[8] = target: Signal transducer and activator of transcription 3 (Homo sapiens) (UniProt P40763); experiment: ATG_STAT3_CIS: Attagene CIS-FACTORIAL HepG2 Assay for human Signal Transducer and Activator of Transcription 3 (STAT3) (AID 2282963); settings: HepG2, Attagene cis-factorial STAT3 reporter transcription; actives raise or lower the signal
Chain of Signal transducer and activator of transcription 3 (Homo sapiens) (P40763 whole entry, looked up): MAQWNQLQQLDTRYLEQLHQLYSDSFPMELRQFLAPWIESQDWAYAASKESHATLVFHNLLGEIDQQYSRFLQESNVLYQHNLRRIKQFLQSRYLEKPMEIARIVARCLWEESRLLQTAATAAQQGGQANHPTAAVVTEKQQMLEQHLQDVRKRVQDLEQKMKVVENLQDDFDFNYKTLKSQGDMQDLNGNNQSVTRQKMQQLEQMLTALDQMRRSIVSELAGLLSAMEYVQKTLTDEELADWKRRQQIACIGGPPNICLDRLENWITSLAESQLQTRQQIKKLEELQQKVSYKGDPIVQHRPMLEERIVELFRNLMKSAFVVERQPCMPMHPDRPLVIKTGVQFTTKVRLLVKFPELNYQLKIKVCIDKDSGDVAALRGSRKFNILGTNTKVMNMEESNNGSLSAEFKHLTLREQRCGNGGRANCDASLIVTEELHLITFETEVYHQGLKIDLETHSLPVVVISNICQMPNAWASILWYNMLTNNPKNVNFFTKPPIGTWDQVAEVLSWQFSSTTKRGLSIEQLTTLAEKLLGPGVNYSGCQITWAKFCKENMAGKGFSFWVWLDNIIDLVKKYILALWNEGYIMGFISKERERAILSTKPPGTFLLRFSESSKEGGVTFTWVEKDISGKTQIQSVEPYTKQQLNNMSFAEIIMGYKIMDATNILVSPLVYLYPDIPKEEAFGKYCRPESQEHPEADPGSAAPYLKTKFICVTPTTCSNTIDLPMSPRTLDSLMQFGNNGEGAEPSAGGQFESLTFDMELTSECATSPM
In short: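 HepG2 cells transiently transfected with cis-element-driven multiple reporter transcription units; after 24 h chemical exposure, reporter mRNA measured by RT-PCR, 6-FAM primer-extension labelling, HpaI digestion and capillary electrophoresis. Bidirectional fitting versus DMSO baseline.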

[9] = ATG_TCF_b_cat_CIS: Attagene CIS-FACTORIAL HepG2 Assay for human T-Cell-Factor with beta-catenin (TCF/b-cat) (AID 2282965); settings: HepG2 TCF/beta-catenin cis-reporter transcription, actives raise or lower the signal
In short: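 Using capillary electrophoresis as the read-out, labelled reporter cDNA fragments from transiently transfected HepG2 were sized and quantified. Exposure lasted 24 hours; activity in either direction was referenced to DMSO.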

[10] = ATG_TAL_CIS: Attagene CIS-FACTORIAL HepG2 Assay for human TAL Basal Promoter (AID 2282966); settings: HepG2 Attagene cis-factorial TAL promoter reporter; actives raise or lower the signal;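 also: background control endpoint measuring basal TAL promoter reporter mRNA not a specific factor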
In short: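 HepG2 cells were transiently transfected with promoter-driven multiplexed reporter units and dosed for 24 h. Reporter mRNA was measured by RT-PCR with capillary electrophoresis fluorescence; bidirectional fits used DMSO as baseline, serving as a background control.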

[11] = ATG_TGFb_CIS: Attagene CIS-FACTORIAL HepG2 Assay for human Transforming Growth Factor (TGF) (AID 2282967); settings: HepG2 Attagene CIS TGFb reporter, mRNA transcription; actives raise or lower the signal
In short: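 After a 24-hour incubation with compound, transfected HepG2 cells were lysed for RNA; reporter cDNA was amplified, fluorescently end-labeled and separated by CE. DMSO served as baseline for bidirectional fits.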

[12] = ATG_VDRE_CIS: Attagene CIS-FACTORIAL HepG2 Assay for human Vitamin D Receptor Element (VDRE) (AID 2282968); settings: HepG2 VDRE cis-reporter transcription, actives raise or lower the signal
In short: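 HepG2 cells transiently transfected with cis-element reporter units, dosed 24 h; reporter mRNA measured by RT-PCR, 6-FAM labeling, HpaI digestion and capillary electrophoresis. Activity fitted bidirectionally against DMSO baseline.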

[13] = target: Estrogen receptor (Homo sapiens) (UniProt P03372); experiment: ATG_ERa_TRANS: Attagene TRANS-FACTORIAL HepG2 Assay for human Estrogen Receptor alpha (ERa) (AID 2282970; active = hit-call score of the fitted dose curve at least 0.9, where 1 is the maximum); settings: HepG2 Attagene TRANS ERa GAL4 reporter, mRNA
Chain of Estrogen receptor (Homo sapiens) (P03372 whole entry, looked up, the tested form may be a part): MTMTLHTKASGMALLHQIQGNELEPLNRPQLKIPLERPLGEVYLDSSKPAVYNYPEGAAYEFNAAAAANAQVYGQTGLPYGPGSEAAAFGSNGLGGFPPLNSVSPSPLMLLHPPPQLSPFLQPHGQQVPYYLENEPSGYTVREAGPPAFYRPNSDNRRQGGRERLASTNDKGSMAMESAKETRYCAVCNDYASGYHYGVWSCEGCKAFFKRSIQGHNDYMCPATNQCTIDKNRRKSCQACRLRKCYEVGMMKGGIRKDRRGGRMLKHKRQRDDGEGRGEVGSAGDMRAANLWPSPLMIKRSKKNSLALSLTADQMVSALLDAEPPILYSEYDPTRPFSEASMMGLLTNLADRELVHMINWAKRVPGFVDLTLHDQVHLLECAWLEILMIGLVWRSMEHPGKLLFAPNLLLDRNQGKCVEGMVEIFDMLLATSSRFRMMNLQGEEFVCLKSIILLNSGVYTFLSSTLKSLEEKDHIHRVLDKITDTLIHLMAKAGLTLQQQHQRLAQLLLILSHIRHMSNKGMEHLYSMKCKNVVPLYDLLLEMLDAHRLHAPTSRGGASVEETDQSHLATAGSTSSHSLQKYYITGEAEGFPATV
In short: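 HepG2 cells transiently transfected with multiplexed GAL4-UAS reporter units; ERa activity read via exogenous chimeric NR-Gal4 protein. After 24 hour compound exposure, reporter mRNA measured by RT-PCR with 6-FAM labelling and capillary electrophoresis; gain-of-signal fitted relative to DMSO.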

[14] = target: X-box-binding protein 1 (Homo sapiens) (UniProt P17861); experiment: ATG_Xbp1_CIS: Attagene CIS-FACTORIAL HepG2 Assay for human X-box Binding Protein 1 (XBP1) (AID 2282972); settings: HepG2 XBP1 cis-element reporter, Attagene multiplex; actives raise or lower the signal
Chain of X-box-binding protein 1 (Homo sapiens) (P17861 whole entry, looked up): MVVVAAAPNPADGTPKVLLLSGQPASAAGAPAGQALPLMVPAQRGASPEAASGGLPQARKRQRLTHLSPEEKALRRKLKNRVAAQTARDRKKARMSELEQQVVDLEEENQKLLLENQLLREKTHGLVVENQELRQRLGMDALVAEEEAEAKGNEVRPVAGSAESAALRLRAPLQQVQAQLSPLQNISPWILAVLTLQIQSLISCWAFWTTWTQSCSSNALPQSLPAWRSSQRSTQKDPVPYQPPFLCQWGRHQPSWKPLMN
In short: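 HepG2 cells transiently transfected with multiple cis-element reporter units report endogenous TF activity; 24 h exposure, then reporter mRNA measured by RT-PCR, 6-FAM labelling, HpaI digestion and capillary electrophoresis. Bidirectional fitting versus DMSO.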

[15] = ATG_GAL4_TRANS: Attagene TRANS-FACTORIAL HepG2 Assay for GAL4 (Internal Marker) (AID 2282976; active = hit-call score of the fitted dose curve at least 0.9, where 1 is the maximum); settings: HepG2 Attagene TRANS GAL4 internal marker reporter
In short: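 HepG2 cells transiently transfected with multiplexed GAL4-UAS reporter constructs were dosed for 24 h. Reporter mRNA was measured by RT-PCR, 6-FAM primer extension, HpaI digestion and capillary electrophoresis, and gain of signal was fitted relative to DMSO.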

[16] = ATG_TA_CIS: Attagene CIS-FACTORIAL HepG2 Assay for human TA Basal Promoter (AID 2282964); settings: HepG2 Attagene CIS-factorial TA basal promoter reporter; actives raise or lower the signal
In short: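 Transient MRTU transfection of HepG2 preceded 24 h compound exposure. Reporter mRNA levels were then read by RT-PCR with capillary electrophoresis, and this background-control endpoint was fitted bidirectionally to DMSO.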

[17] = target: Nuclear receptor subfamily 1 group I member 3 (Homo sapiens) (UniProt Q14994); experiment: ATG_CAR_TRANS: Attagene TRANS-FACTORIAL HepG2 Assay for human Constitutive Androstane Receptor (CAR) (AID 2282969; active = hit-call score of the fitted dose curve at least 0.9, where 1 is the maximum;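 also: activators raise reporter mRNA above DMSO so AC50 marks induction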); settings: HepG2 Attagene TRANS-FACTORIAL CAR reporter
Chain of Nuclear receptor subfamily 1 group I member 3 (Homo sapiens) (Q14994 whole entry, looked up, the tested form may be a part): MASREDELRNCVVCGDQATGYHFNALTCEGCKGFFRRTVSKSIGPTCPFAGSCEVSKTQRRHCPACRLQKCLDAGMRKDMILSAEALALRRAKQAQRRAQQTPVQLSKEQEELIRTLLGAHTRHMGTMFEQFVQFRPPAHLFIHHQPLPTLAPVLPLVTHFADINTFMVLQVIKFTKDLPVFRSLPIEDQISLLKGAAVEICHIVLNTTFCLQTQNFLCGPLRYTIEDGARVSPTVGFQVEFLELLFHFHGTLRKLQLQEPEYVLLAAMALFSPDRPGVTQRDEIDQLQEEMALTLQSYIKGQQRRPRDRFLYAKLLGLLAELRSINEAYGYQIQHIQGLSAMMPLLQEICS
In short: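 HepG2 cells transiently transfected with multiplexed GAL4-UAS reporter units expressing chimeric NR-Gal4 proteins; compound exposure 24 h. Reporter mRNA measured by RT-PCR, 6-FAM labelling, HpaI digestion and capillary electrophoresis; gain-of-signal fitted against DMSO baseline.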

[18] = ATG_M_19_TRANS: Attagene TRANS-FACTORIAL HepG2 Assay for M19 Transcription Factor (Internal Marker) (AID 2282974; active = hit-call score of the fitted dose curve at least 0.9, where 1 is the maximum); settings: HepG2 Attagene TRANS-FACTORIAL M19 internal marker reporter
In short: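 Measured here: internal-marker reporter transcript from HepG2 cells transfected with MRTUs, harvested at 24 h. cDNA PCR products were 6-FAM labelled by primer extension, cut with HpaI for 2 h at 37 C, and resolved by CE.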

[19] = target: Estrogen-related receptor gamma (Homo sapiens) (UniProt P62508); experiment: ATG_ERRg_TRANS: Attagene TRANS-FACTORIAL HepG2 Assay for human Estrogen-Related Receptor gamma (ERRg) (AID 2282977; active = hit-call score of the fitted dose curve at least 0.9, where 1 is the maximum;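 also: hits increase reporter signal over DMSO so potencies reflect activators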); settings: HepG2 Attagene TRANS reporter, ERRg transactivation
Chain of Estrogen-related receptor gamma (Homo sapiens) (P62508 whole entry, looked up, the tested form may be a part): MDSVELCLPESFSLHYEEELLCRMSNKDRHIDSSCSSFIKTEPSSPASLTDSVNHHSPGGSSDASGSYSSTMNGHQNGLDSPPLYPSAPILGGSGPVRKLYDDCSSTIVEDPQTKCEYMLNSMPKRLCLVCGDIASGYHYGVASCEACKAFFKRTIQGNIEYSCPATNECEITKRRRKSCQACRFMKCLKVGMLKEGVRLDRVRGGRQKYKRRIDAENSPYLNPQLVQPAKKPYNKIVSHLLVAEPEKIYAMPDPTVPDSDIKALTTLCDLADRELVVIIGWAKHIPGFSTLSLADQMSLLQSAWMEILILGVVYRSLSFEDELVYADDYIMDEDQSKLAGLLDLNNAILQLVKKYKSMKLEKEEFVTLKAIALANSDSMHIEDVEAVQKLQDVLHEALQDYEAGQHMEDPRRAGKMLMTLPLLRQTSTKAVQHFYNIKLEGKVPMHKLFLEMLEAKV
In short: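 HepG2 cells transiently transfected with multiplexed GAL4-UAS reporter units and chimeric NR-Gal4 constructs were exposed to test chemicals for 24 h. Reporter mRNA was measured by RT-PCR, 6-FAM primer extension, HpaI digestion and capillary electrophoresis; gain-of-signal versus DMSO.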

[20] = target: Steroid hormone receptor ERR1 (Homo sapiens) (UniProt P11474); experiment: ATG_ERRa_TRANS: Attagene TRANS-FACTORIAL HepG2 Assay for human Estrogen-Related Receptor alpha (ERRa) (AID 2282971; active = hit-call score of the fitted dose curve at least 0.9, where 1 is the maximum); settings: HepG2 Attagene TRANS reporter, ERRa transactivation
Chain of Steroid hormone receptor ERR1 (Homo sapiens) (P11474 whole entry, looked up, the tested form may be a part): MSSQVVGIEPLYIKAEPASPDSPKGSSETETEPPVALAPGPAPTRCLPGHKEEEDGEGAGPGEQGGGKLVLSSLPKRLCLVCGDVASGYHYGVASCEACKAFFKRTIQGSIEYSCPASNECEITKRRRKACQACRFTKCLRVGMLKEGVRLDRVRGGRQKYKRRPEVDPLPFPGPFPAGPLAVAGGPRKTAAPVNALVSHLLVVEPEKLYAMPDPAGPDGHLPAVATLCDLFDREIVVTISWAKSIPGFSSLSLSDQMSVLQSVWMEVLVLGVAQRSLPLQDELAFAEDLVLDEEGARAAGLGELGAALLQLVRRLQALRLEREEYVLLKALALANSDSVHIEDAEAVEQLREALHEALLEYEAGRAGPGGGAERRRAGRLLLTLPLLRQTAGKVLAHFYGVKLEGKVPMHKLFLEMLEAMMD
In short: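 HepG2 cells transiently transfected with multiplexed GAL4-UAS reporter units reading chimeric ERRa-Gal4 activity; 24 h compound exposure. Reporter mRNA measured by RT-PCR, 6-FAM labelling, HpaI digest and capillary electrophoresis; gain of signal fitted versus DMSO baseline.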

Measured: AC50

CC(C)OP(=O)(CP(=O)(OC(C)C)OC(C)C)OC(C)C
active: [2] 7.59 µM
not listed: [16] | [17] | [18] | [19] | [20]
inactive: all other assays above

CN(C)CCOCCN(C)C
not listed: [12] | [13] | [15] | [20]
inactive: all other assays above

OCCOc1cccc(OCCO)c1
not listed: [13] | [16]
inactive: all other assays above

CC(=O)[O][Al][O]C(C)=O
active: [2] 6.49 µM
not listed: [12] | [13] | [17] | [18] | [19] | [20]
inactive: all other assays above

C[C@]12CC[C@H]3[C@@H](CCC4=CC(=O)CC[C@@]43C)[C@@H]1CC[C@@H]2C(=O)CO
inactive: [3] | [4] | [5] | [6] | [7] | [8] | [10] | [11]
active: [1] 100 µM | [2] 1.7 µM | [9] 100 µM | [12] 5.34 µM | [13] 1.78 µM

O=C(O)CCCCC1CCSS1 (stereo not given)
not listed: [13] | [15] | [16] | [17] | [18] | [19] | [20]
inactive: all other assays above

COc1cc(C=O)ccc1OC(=O)C(C)C
not listed: [13] | [17] | [20]
inactive: all other assays above

CCCCCCCCCC=O
active: [3] 46.1 µM
not listed: [15] | [16] | [17] | [18] | [19] | [20]
inactive: all other assays above

O=C(O)Cc1cccc2ccccc12
active: [3] 100 µM
not listed: [13] | [15] | [17] | [19] | [20]
inactive: all other assays above
